The nature of test [1]: E. coli DRC41 culture turbidity changes, primary screen, E. coli filamentation inducer project, strain DRC41, OD650, 48 h (AID 1152).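 Note: E. coli MC1000 strain DRC41 lacking acrAB efflux pump and sulA.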 The settings on record: E. coli DRC41 (acrAB sulA), higher = more signal, called active from +8 up or from −8 down.
Test [2] can be described thus: small-molecule binders of probe aLefty1, primary screen, biochemical, small-molecule microarray, 635/667 nm fluorescence (AID 1153).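 Note: score merges spot fluorescence with signal-to-noise ratio from the scanned slide images.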 As to conditions: higher = more signal.
Test [3] is described as follows: PSAC antagonists in infected red cells, primary screen, cell-based, P. falciparum Indochina, OD700, 1 h (AID 1154). The settings on record: P. falciparum Indochina infected RBC osmotic lysis, higher = more signal, called active from +8 up or from −8 down.
Test [4] can be described thus: PSAC antagonists in infected red cells, primary screen, cell-based, P. falciparum Indochina, OD700, 2 h (AID 1155).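 Note: lysis reports solute entry through the parasite surface anion channel PSAC; channel blockers reduce lysis of infected cells.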 As to conditions: P. falciparum Indochina infected erythrocytes, osmotic lysis OD700; higher = more signal, called active from +8 up or from −8 down.
Test [5] in a line: osmotic lysis modulators in infected erythrocytes, primary screen, PSAC antagonist project, cell-based, P. falciparum Indochina, OD700, 3 h (AID 1156). As to conditions: higher = more signal, called active from +8 up or from −8 down.
Test [6] in a line: PSAC antagonists in infected red cells, primary screen, cell-based, P. falciparum Indochina, OD700, 18 h (AID 1157). The settings on record: P. falciparum Indochina infected erythrocytes, osmotic lysis OD700, 18 h; higher = more signal, called active from +8 up or from −8 down.
Test [7] is described as follows: modulators of S6 phosphorylation in cells, primary screen, cell-based, A549, cytoblot, luminescence, serum-stimulated (AID 1158).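 Note: serum-stimulated A549 lung adenocarcinoma cells; signal is phosphorylated S6 detected by cytoblot immunostaining with HRP secondary.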 As to conditions: A549 phospho-S6 cytoblot, 5 h, higher = more signal.
For test [8], the target named is NADPH oxidase 2 (Homo sapiens) (UniProt P04839). In words: NOX2-dependent H2O2 signal modulators, primary screen, NOX inhibitor project, cell-based, HEK293-NOX2, PMA-stimulated, Amplex Red fluorescence (AID 1159). Note: test concentration not given here. As to conditions: 45 min, higher = more signal, called active from +8 up or from −8 down.
The target of test [9] is NADPH oxidase 4 (Homo sapiens) (UniProt Q9NPH5). In words: NOX4-dependent H2O2 signal modulators, primary screen, NOX inhibitor project, cell-based, HEK293-NOX4, tetracycline-induced, Amplex Red fluorescence (AID 1160). As to conditions: 45 min, higher = more signal, called active from +8 up or from −8 down.
Test [10] addresses NADPH oxidase 5 (Homo sapiens) (UniProt Q96PH1). In words: NOX5-dependent H2O2 signal modulators, primary screen, NOX inhibitor project, cell-based, HEK293-NOX5, Amplex Red fluorescence (AID 1161). The settings on record: HEK293-NOX5, ionomycin, 45 min, higher = more signal.
Test [11] is described as follows: A549 cell viability effects, profiling panel, calcein-AM fluorescence, 48 h, basal (AID 1162). Note: test concentration not given here. As to conditions: higher = more signal.
Test [12] is described as follows: adipocyte viability effects, profiling panel, cell-based, 3T3-L1 adipocytes, calcein-AM fluorescence, 48 h, basal (AID 1163). Note: test concentration not given here. The settings on record: 3T3-L1 adipocytes viability, higher = more signal.
Test [13] is described as follows: HepG2 cell viability effects, profiling panel, calcein-AM fluorescence, 48 h, basal (AID 1164). Note: test concentration not given here. The settings on record: higher = more signal.
Test [14] in a line: MM1S cell viability effects, profiling panel, calcein-AM fluorescence, 48 h, basal (AID 1165).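 Note: viability of MM1S multiple myeloma cells under basal unstimulated conditions; test concentration not given here.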 As to conditions: higher = more signal.
Test [15] in a line: basal RPMI8226 viability, no added stimulus, profiling panel, cell-based, calcein-AM fluorescence, 48 h, PK04 Diversity Set (AID 1166).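 Note: cells grown under basal conditions without added stimulus; test concentration not given here.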 The settings on record: RPMI8226 myeloma viability, higher = more signal.
Test [16] is described as follows: basal HepG2 mitochondrial membrane potential changes, profiling panel, cell-based, JC-1 fluorescence, 24 h, 100 nL compound (AID 1167). Note: test concentration not given here. As to conditions: higher = more signal.
Test [17] in a line: basal 3T3-L1 adipocyte mitochondrial potential changes, profiling panel, cell-based, JC-1 fluorescence, 3T3-L1 adipocytes, 24 h, 100 nL compound (AID 1168). Note: test concentration not given here. The settings on record: JC-1 mitochondrial fluorescence, higher = more signal, called active from +8 up or from −8 down.
Test [18] can be described thus: basal RPMI8226 mitochondrial membrane potential changes, profiling panel, cell-based, JC-1 fluorescence, 24 h, 100 nL compound (AID 1169). Note: test concentration not given here. As to conditions: RPMI8226 myeloma, JC-1 mitochondrial potential fluorescence, higher = more signal.
A short description of test [19]: basal MM1S mitochondrial membrane potential changes, profiling panel, cell-based, JC-1 fluorescence, 24 h, 100 nL compound (AID 1170). Note: test concentration not given here. As to conditions: higher = more signal.
The nature of test [20]: A549 lung cancer cell viability effects, profiling panel, resazurin fluorescence, 24 h, PK04 Diversity Set (AID 1171). Note: test concentration not given here. As to conditions: higher = more signal, called active from +8 up or from −8 down. On the technique in general: Resazurin is reduced to fluorescent resorufin, in cell work by metabolically active cells.

Activity calls are given as the source filed them.

Sequence of NADPH oxidase 2 (Homo sapiens) (P04839 whole entry, looked up): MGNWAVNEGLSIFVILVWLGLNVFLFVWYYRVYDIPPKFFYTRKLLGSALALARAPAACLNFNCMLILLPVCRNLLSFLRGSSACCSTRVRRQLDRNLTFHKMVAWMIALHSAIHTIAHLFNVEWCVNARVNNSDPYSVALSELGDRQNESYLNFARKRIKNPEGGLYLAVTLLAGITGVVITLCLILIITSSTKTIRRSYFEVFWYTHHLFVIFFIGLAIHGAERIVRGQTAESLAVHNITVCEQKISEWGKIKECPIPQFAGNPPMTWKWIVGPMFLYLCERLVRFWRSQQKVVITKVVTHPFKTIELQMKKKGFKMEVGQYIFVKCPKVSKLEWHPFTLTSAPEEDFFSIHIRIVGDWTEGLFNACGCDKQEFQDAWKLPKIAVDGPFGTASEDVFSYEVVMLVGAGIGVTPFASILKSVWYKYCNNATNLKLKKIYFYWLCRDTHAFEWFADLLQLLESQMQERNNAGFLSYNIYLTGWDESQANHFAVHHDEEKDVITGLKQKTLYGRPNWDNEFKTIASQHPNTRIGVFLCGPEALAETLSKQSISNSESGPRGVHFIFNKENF
Sequence of NADPH oxidase 4 (Homo sapiens) (Q9NPH5 whole entry, looked up): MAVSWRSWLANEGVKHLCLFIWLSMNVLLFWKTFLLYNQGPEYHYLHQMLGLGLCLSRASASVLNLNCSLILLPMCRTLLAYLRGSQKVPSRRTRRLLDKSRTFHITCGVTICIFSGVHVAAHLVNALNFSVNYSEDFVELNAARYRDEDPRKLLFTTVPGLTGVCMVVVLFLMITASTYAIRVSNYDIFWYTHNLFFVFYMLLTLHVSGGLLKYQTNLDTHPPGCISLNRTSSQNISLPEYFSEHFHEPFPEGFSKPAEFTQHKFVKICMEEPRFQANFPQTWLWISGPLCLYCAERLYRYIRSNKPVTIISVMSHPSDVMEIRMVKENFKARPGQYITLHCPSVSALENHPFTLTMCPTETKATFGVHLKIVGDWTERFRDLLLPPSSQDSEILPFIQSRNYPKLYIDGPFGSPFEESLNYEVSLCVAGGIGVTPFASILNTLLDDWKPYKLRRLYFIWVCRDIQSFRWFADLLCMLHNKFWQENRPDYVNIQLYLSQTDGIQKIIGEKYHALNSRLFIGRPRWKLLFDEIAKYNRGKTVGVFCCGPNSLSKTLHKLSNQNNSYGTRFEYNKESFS
Sequence of NADPH oxidase 5 (Homo sapiens) (Q96PH1 whole entry, looked up): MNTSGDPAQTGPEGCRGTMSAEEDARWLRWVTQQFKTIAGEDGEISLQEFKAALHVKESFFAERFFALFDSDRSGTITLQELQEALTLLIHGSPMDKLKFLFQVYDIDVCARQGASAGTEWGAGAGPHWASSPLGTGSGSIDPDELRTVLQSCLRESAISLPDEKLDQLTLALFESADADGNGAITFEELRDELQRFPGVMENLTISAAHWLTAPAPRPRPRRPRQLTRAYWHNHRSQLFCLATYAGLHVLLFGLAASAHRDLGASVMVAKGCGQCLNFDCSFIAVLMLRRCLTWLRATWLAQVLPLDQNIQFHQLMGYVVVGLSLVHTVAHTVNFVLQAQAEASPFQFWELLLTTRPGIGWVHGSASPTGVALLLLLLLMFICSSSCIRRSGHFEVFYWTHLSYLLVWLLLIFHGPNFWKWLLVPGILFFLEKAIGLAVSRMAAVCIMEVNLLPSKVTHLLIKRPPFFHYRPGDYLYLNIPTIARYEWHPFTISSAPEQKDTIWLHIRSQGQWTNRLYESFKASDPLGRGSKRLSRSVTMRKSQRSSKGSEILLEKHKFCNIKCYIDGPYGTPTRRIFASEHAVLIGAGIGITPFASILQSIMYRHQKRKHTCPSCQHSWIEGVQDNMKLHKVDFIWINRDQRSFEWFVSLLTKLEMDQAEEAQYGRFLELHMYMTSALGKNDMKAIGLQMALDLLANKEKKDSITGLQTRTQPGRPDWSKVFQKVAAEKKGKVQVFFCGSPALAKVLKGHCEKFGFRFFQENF

Turning to `COC(=O)C1=CC(CCCO)=CC(c2cccs2)N(Cc2cc3c(cc2Br)OCO3)C=C1C(=O)OC` (stereo not given), the z-score in [1] was 0.801 (inactive); in [3] it was 5.84 (inactive); in test [4] it was 1.17 (inactive); in test [5], 0.277 (inactive); in test [6] it was 0.621 (inactive); in test [7], -0.176. Moreover, the z-score in test [8] is 1 (inactive); in test [9], -1.26 (inactive); in test [10], 1.05; in test [11], 0.236; in test [12], 0.425; in test [13], 0.897. Further, the z-score in test [14] was -1.26; in test [15], -0.188; in [16], 0.725; in test [17] it was -0.253 (inactive); in test [18] it was -0.131; in test [19], 0.398. Further, the z-score in test [20] is -0.0673 (inactive). The composite z-score in [2] is -0.0629.

`CC1CC/C=C\[C@H]2OC34C=CCN(C(C)(C)C)C(=O)[C@H]3N(CCCO)C(=O)[C@@H]4C2C(=O)O1` (stereo not given in full): the z-score was 0.0581 (inactive) in test [1]; -0.022 (inactive) in test [3]; 0.571 (inactive) in [4]; -0.857 (inactive) in [5]; 0.235 (inactive) in [6]; 0.337 in [7]. Also, the z-score in test [8] is 0.78 (inactive); in test [9] it was -2.14 (inactive); in test [10] it was 1.25; in test [11], -0.459; in [12], 0.0593; in [13], -0.869. Further, the z-score in test [14] was 1.15; in test [15], -0.339; in test [16], -0.749; in test [17] it was -0.274 (inactive); in test [18], -0.0634; in test [19], 0.522. Besides, the z-score in test [20] was -0.0125 (inactive). In addition, the composite z-score in [2] was -0.0954.

In the case of `C=C(CCCC)/C(=C/C[C@H](OC(=O)c1ccncc1)c1cccc(OCCO)c1)c1cnc2ccccc2c1`, the z-score in [1] is -0.639 (inactive); in test [3], 23.9 (active); in test [4], 7.01 (inactive); in test [5] it was 1.5 (inactive); in [6], 1.26 (inactive); in [7] it was -0.282. Besides, the z-score in [8] is -0.777 (inactive); in [9], -0.293 (inactive); in test [10] it was -1.82; in test [11], 1.35; in test [12], -0.893; in test [13], 0.0815. The z-score in test [14] was -3.37; in test [15], -2.3; in [16], 0.99; in test [17] it was -1.16 (inactive); in [18] it was -0.817; in [19] it was -0.718. In addition, in [20], the z-score is 0.588 (inactive). Further, in test [2], the composite z-score stood at 0.0429.

Turning to `COc1ccc(C(O)C2C=CC3C(=O)N(c4ccccc4)C(=O)C3N2Nc2ccc([N+](=O)[O-])cc2)c2ccccc12` (stereo not given), the z-score in test [1] is -1.31 (inactive); in [3] it was 9.23 (active); in test [4], 2.13 (inactive); in [5], 0.722 (inactive); in test [6], 1.12 (inactive); in test [7] it was -0.446. For the same molecule, the z-score in test [8] is -0.273 (inactive); in test [9] it was -0.96 (inactive); in test [10], -1.55; in [11], -0.826; in [12] it was -1.07; in [13], -0.39. Further, the z-score is -0.517 in [14]; -0.54 in [15]; -2.27 in [16]; -1.08 (inactive) in test [17]; -0.344 in [18]; -1.32 in test [19]. Also, the z-score in test [20] is 0.604 (inactive). Moreover, in test [2], the composite z-score was found to be 0.364.

Regarding `COc1ccc(C(=O)Nc2cccc(CN3C(=O)[C@@]4(O[C@@H](CC(=O)N5CCC[C@H]5CO)[C@H]([Si](C)(C)c5ccc(OC)cc5)[C@H]4C)c4ccccc43)c2)cc1`, the z-score in test [1] is -0.184 (inactive); in test [3] it was 4.51 (inactive); in test [4], 1.32 (inactive); in test [5], 0.691 (inactive); in test [6], 0.696 (inactive); in test [7], 1.31. Further, the z-score in test [8] was 1.24 (inactive); in test [9] it was 0.982 (inactive); in [10], 4.72; in test [11] it was -0.273; in test [12] it was 0.695; in [13], -0.765. The z-score in test [14] is -2.74; in test [15], -4.26; in [16], 1.98; in test [17], 0.487 (inactive); in [18] it was -1.13; in test [19] it was -1.06. For the same molecule, the z-score in [20] is -0.35 (inactive). In test [2], this molecule gave a composite z-score of -0.06.

The values above are taken from PubChem BioAssay.
